Data taken from PubChem BioAssay (NCI).
This is part of a sample that, as a whole, favours compounds with a hit. Of some 83,000 tested, about 20% had one in any assay.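 48-hour exposure, single concentration, 96-well plates; percent growth endpoint where 0 means no net growth. Active: below 10.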 Activity calls are given as the source filed them.

Test system: IGROV1 ovarian
Experiment: NCI-60 one-dose screen, 48 h (100 = growth as untreated, 0 = no growth, -100 = all killed)
Settings: 10 µM
Method: Growth inhibition of the IGROV1 human tumor cell line is measured as a screen for anti-cancer activity. Cells are grown in 96 well plates and exposed to the test compound for 48 hours. Compounds are tested at a single concentration, which is 10^-5 M for most compounds. The reported endpoint is percent growth (GI% or GIPRCNT), where numbers from 0 - 100% represent growth inhibition, and numbers from -100% - 0 represent cell death. For example, a value of 40 represents 60% growth inhibition. A value of 0 means no net growth occurred over the course of the experiment. A value of -40 indicates 40% of cells at the beginning of the experiment died by the end of the experiment. A value of -100 means all cells are dead at the end of the experiment.
NCI-60 Human Tumor Cell Lines Screen was performed using the standard one-dose NCI protocol, which is described in more detail at https://dtp.cancer.gov/discovery_development/nci-60/default.htm.
Compounds with GIPRCNT values below 10 were considered active. Activity score was based on GIPRCNT using the following formula: […]
Score is 0 for GIPRCNT values of 100 or above, 50 for GIPRCNT values of 0, and 100 for GIPRCNT values of -100.

Compound | growth
Cc1cn(C(=O)/C(Cl)=C(/Cl)C(=O)O)c2ccccc12 | 66.1% (inactive)
COc1ccc(Cn2cc3c(c2-c2cc(OC)c(OC)c(OC)c2)CCc2cnoc2-3)cc1[N+](=O)[O-] | 9.29% (active)
CCOC(=O)c1cc2c(n1Cc1cc(OC)cc(OC)c1)-c1oncc1CC2 | 14.3% (inactive)
Nc1cc(O)cc(O)c1 | 100% (inactive)
CCN(CC)CCOC(=O)c1ccc(NC(=O)Nc2cccc(Cl)c2)cc1 | 105% (inactive)
COc1ccc(CSc2nc3cc(OC)c(OC)cc3c(=O)n2-c2ccc(OC)cc2OC)cc1 | 86.1% (inactive)
CCc1nn2c(-c3ccccc3)c(-c3cc(OC)c(OC)c(OC)c3)nc2s1 | 87.3% (inactive)
CC1(C)CC(OCCCC[P+](c2ccccc2)(c2ccccc2)c2ccccc2)CC(C)(C)N1O | -21% (active)
COc1cc(C(=O)n2nc(N)c3c(C)cc(C)nc32)cc(OC)c1OC | 86% (inactive)
NCCNc1ccc2cc(-c3nc4ccccc4[nH]3)c(=O)oc2c1 | 99.8% (inactive)
CCOC(=O)c1c(O)c2cc(-c3ccccc3)nc(OCC)c2c(=O)n1C | 69.8% (inactive)
CCCOCC(O)CNCCN (stereo not given) | 116% (inactive)
C/C(=N\NC(=O)c1sc(=S)n(C)c1N)c1cc2ccccc2o1 | 37.5% (inactive)
CCCc1c(CC)c(=N)c2ccccc2n1C | 82.8% (inactive)
COC(=O)c1ccc(Cn2ccc(=O)[nH]c2=O)cc1 | 114% (inactive)
COc1ccc(-c2nc(SCC(=O)c3ccc(Br)cc3)[nH]c(=O)c2C#N)cc1 | 112% (inactive)
CCN(CCCNC(=O)Cc1cc(=O)oc2cc(N(C)C)ccc12)CCNc1ccnc2cc(Cl)ccc12 | 94% (inactive)
O=C(Nc1cccc(Cl)c1)Nc1cc2ncncc2cc1OCc1cccc(F)c1 | 19% (inactive)
COc1nc2c(c(=O)[nH]1)C(c1ccc(Oc3ccnc4cc(Cl)ccc34)c(OC)c1)C=C(c1cc(OC)c(OC)c(OC)c1)N2 (stereo not given) | 107% (inactive)
N#CN1CC[C@H](C(=O)Nc2ncc(-c3ccncc3)s2)C1 | 12.5% (inactive)

Compound | growth
c1ccc(CNc2nc(Nc3ccc(-c4nc5ccccc5[nH]4)cc3)c3cn[nH]c3n2)cc1 | 36.2% (inactive)
COc1cc(-c2n/c(=C\c3c(O)[nH]c4ccccc34)cc3c2=Nc2ccccc2-3)cc(OC)c1OC | 44.3% (inactive)
O=c1cc(CSc2nnc(-c3ccccc3)n2-c2ccc(F)cc2)c2ccc3ccccc3c2o1 | 92.2% (inactive)
O=[N+]([O-])c1ccc(S(=O)(=O)OCCCCOS(=O)(=O)c2ccc([N+](=O)[O-])cc2)cc1 | 115% (inactive)
COc1cc(-c2nc(-c3nnc(-c4cccnc4)o3)c3ccccn23)cc(OC)c1OC | 103% (inactive)
CCc1ccc(-c2nnc(COc3ccc(-c4nc5ccccc5[nH]4)cc3OC)o2)cc1 | 53.6% (inactive)
COc1ccc(C(=O)n2nc(CC(=O)NCc3ccccc3)nc2N)cc1 | 93.7% (inactive)
COc1cc(-c2cc(/C=C/C(C)=O)[nH]n2)cc(OC)c1OC | 73.8% (inactive)
Cc1ccc([P+](Cc2ccccc2)(c2ccccc2)c2ccccc2)cc1 | 0.953% (active)
N#CN1CC[C@H](C(=O)Nc2ncc(-c3ccccc3)s2)C1 | 11% (inactive)
Nc1c(CNCc2nnn(Cc3ccccc3)c2N)nnn1Cc1ccccc1 | 102% (inactive)
C[C@@H]1C(=O)N(C[C@H](Cc2ccccc2)NC(=O)OCc2ccccc2)[C@]1(Cc1ccccc1)C(=O)OCc1ccccc1 | 69.5% (inactive)
COc1ccc(/C(=C/c2cc(OC)c(OC)cc2[N+](=O)[O-])C(=O)O)cc1 | 107% (inactive)
Cc1ccc([P+](Cc2ccc([N+](=O)[O-])cc2)(c2ccc(C)cc2)c2ccc(C)cc2)cc1 | 11.9% (inactive)
Oc1ccc(Cn2cc3c(c2-c2ccccc2)CCc2cnoc2-3)cc1 | 120% (inactive)
O=C(O)c1ccccc1C(=O)c1cccc2c(F)cccc12 | 113% (inactive)
CCOC(=O)c1c(Cl)c2c(n1Cc1cccc(OC)c1)-c1oncc1CC2 | 23.5% (inactive)
C#CCn1c(-c2cccc(OCCCCl)c2)nc2c1c(=O)n(C)c(=O)n2C | 73.9% (inactive)
O=C(O)CCCN1C(=O)NC2(C1=O)c1ccccc1-c1ccccc12 | 101% (inactive)
COc1cc(-c2nc3ccccc3[nH]2)ccc1OCC(=O)N=Nc1c(O)[nH]c2ccccc12 | 93.2% (inactive)
